According to PubChem BioAssay (Tox21):
Inconclusive results are not listed. Entries that show only a call come without a potency. The source made the active and inactive calls. Unless noted, calls come from the whole dose curve; as a rule, active = well fitted curve in the direction sought with a large enough effect in the repeat runs; inconclusive = weak or mixed curves; inactive = no such curve, though single readings can be large; an effect the other way counts as inactive or inconclusive.

What was measured:
[1] = qHTS assay to identify small molecule antagonists of the thyroid receptor (TR) signaling pathway - cell viability counter screen (AID 743064); note: nearly all actives have a fitted effect of over 50% in size
In short: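 GH3.TRE-Luc rat pituitary cells dosed after 4 hr plating, co-stimulated with T3 at 1 nM final, incubated 23.5 h at 37 C. Viability measured in the same wells by CellTiter-Fluor fluorescence after 30 min further at 37 C.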

[2] = qHTS assay to identify small molecule antagonists of the thyroid receptor (TR) signaling pathway (AID 743065); note: nearly all actives have a fitted effect of over 55% in size; note: potency is the fitted concentration of half-maximal effect
In short: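 GH3.TRE-Luc rat pituitary cells (two TREs driving luciferase) were dosed with compound, then stimulated with 1 nM T3 (final) for 23.5 h at 37 C. ONE-Glo luminescence was the read-out, with CellTiter-Fluor fluorescence as the cytotoxicity counter-screen.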

[3] = test system: thyroid hormone receptor (rat, GH3 cells); test: qHTS assay to identify small molecule agonists of the thyroid receptor (TR) signaling pathway (AID 743066; calls by dose curve)
[4] = qHTS assay to identify small molecule antagonists of the estrogen receptor alpha (ER-alpha) signaling pathway - cell viability counter screen (AID 743074; calls by dose curve;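 note: HEK293 cells carrying ER-alpha-UAS-bla reporter stimulated with 17beta-estradiol; nearly all actives have a fitted effect of over 45% in size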)
[5] = qHTS assay to identify small molecule antagonists of the estrogen receptor alpha (ER-alpha) signaling pathway using the BG1 cell line - cell viability counter screen (AID 743081);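 note: compound given together with 17beta-estradiol as the ER stimulus; series mostly up to about 70 µM; nearly all actives have a fitted effect of over 45% in size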
Aromatase (Homo sapiens) = Aromatase (Homo sapiens) (UniProt P11511); test: qHTS assay to identify aromatase inhibitors (AID 743083); note: nearly all actives have a fitted effect of over 55% in size; note: potency is the fitted concentration of half-maximal effect
[6] = target: Estrogen receptor (Homo sapiens) (UniProt P03372); test: qHTS assay to identify small molecule antagonists of the estrogen receptor alpha (ER-alpha) signaling pathway (AID 743069; active = well fitted curve in the direction sought with a large enough effect in the signal ratio in the repeat runs, not every such curve was filed as active; the % refers to the signal ratio)
In short: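 Beta-lactamase FRET fluorescence is read after 2 hr at room temperature with LiveBLAzer B/G substrate. Before that, ER-alpha-bla HEK293 cells sit 4 hr after plating, then receive compound plus 17beta-estradiol and incubate 18 hr at 37C.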

[7] = target: Estrogen receptor (Homo sapiens) (UniProt P03372); test: qHTS assay to identify small molecule agonists of the estrogen receptor alpha (ER-alpha) signaling pathway (AID 743075; calls by dose curve;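 note: HEK293 GripTite cells with ER-alpha and UAS-driven beta-lactamase reporter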)
[8] = target: Estrogen receptor (Homo sapiens) (UniProt P03372); test: qHTS assay to identify small molecule agonists of the estrogen receptor alpha (ER-alpha) signaling pathway using the BG1 cell line (AID 743079); note: nearly all actives have a fitted effect of over 20% in size
[9] = qHTS assay to identify small molecule antagonists of the estrogen receptor alpha (ER-alpha) signaling pathway using the BG1 cell line (AID 743080; calls by dose curve;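 note: BG1 cells stimulated with 17beta-estradiol alongside compound; series mostly up to about 70 µM; nearly all actives have a fitted effect of over 25% in size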)
In short: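 Readout is ONE-Glo luminescence, taken 30 min at room temperature after reagent addition, preceded by a CellTiter-Fluor viability read; BG1-Luc-4E2 cells had received compound and 17beta-estradiol for 21.5 h at 37 C.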

Chain of Estrogen receptor (Homo sapiens) (P03372 whole entry, looked up): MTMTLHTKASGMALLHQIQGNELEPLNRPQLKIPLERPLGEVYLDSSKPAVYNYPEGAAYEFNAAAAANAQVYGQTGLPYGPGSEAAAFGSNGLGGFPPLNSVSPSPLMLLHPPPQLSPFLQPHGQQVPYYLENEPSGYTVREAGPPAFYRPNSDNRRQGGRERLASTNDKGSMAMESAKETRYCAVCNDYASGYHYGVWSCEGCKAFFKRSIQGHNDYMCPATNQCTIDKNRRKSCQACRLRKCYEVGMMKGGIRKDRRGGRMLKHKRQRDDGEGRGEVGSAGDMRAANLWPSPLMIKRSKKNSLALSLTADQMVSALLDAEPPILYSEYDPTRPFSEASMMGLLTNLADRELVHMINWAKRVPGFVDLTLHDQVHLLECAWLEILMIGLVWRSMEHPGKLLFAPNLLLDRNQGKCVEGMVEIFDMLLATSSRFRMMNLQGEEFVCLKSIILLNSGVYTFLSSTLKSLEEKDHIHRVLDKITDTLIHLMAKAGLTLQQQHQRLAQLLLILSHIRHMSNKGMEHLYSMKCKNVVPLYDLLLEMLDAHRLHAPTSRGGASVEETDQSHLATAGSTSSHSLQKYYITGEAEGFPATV
Chain of Aromatase (Homo sapiens) (P11511 whole entry, looked up): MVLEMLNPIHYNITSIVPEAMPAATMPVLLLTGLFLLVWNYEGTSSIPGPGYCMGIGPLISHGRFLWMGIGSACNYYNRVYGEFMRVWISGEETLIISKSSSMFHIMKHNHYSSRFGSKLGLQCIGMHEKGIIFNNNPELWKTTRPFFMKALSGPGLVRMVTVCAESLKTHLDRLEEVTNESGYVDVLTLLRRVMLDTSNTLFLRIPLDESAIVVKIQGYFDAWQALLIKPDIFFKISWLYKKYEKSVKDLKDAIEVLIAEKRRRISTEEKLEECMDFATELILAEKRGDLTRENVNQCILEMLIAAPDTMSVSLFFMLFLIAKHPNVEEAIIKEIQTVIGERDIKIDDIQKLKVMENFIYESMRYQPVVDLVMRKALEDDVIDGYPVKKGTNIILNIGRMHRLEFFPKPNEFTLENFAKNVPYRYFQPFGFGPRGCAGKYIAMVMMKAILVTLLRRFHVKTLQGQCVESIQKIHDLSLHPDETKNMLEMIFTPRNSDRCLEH

SMILES | Potency [1] | Potency [2] | outcome [3] | Potency [4] | outcome [5] | Potency (Aromatase (Homo sapiens)) | Potency [6] | Potency [7] | Potency [8] | Potency [9]
C#CC(C)(C)NC(=O)c1cc(Cl)cc(Cl)c1 | inactive | inactive | inactive | inactive | inactive | inactive |  |  |  | 
CCN(CC)CCO | inactive | inactive | inactive | inactive | inactive | inactive |  |  |  | 
c1ccc2c(c1)Oc1ccccc1O2 | inactive | inactive | inactive | inactive | inactive | inactive |  |  |  | 
CCC(C)(CC)c1cc(NC(=O)c2c(OC)cccc2OC)on1 | inactive | 54.6 µM (active) | inactive | inactive | inactive | inactive |  |  |  | 
Clc1ccccc1Cl | inactive | inactive | inactive | inactive | inactive | inactive |  |  |  | 
CON(C)C(=O)Nc1ccc(Cl)c(Cl)c1 | inactive |  | inactive | inactive | inactive | inactive | inactive | inactive | inactive | 
CC(C)(C)OOC(=O)c1ccccc1 | inactive | inactive | inactive | inactive | inactive | inactive |  |  |  | 
CC1OC(C)OC(C)O1 (configuration not stated) |  |  |  | inactive | inactive | inactive |  |  |  | 
CCNc1nc(NC(C)(C)C)nc(SC)n1 | inactive |  | inactive | inactive | inactive | inactive | inactive | inactive | inactive | inactive
CCC[N+](=O)[O-] | inactive | inactive | inactive | inactive | inactive | inactive |  |  |  | 
CCOP(=S)(OCC)SCCSCC | inactive | inactive | inactive | inactive | inactive | inactive |  |  |  | 
CN1C(=O)CN=C(c2ccccc2)c2cc(Cl)ccc21 | inactive |  | inactive | inactive | inactive |  |  |  |  | 
C=CCO | inactive |  |  | inactive | inactive | inactive |  |  |  | 
O=c1ccc(=O)[nH][nH]1 | inactive | inactive | inactive | inactive | inactive | inactive |  |  |  | 
CN=C=S |  | inactive | inactive | inactive | inactive | inactive | inactive | inactive | inactive | inactive
Cn1cc(-c2ccccc2)c(=O)c(-c2cccc(C(F)(F)F)c2)c1 | inactive |  | inactive | inactive | inactive | inactive | inactive | inactive | inactive | inactive
CCNc1nc(NC(C)C)nc(SC)n1 | inactive | inactive | inactive | inactive | inactive | inactive |  |  |  | 
Clc1cccc(Cl)c1Cl | inactive | inactive | inactive | inactive | inactive | inactive |  |  |  | 

SMILES | Potency [1] | Potency [2] | outcome [3] | Potency [4] | outcome [5] | Potency (Aromatase (Homo sapiens)) | Potency [6] | Potency [7] | Potency [8] | Potency [9]
CN(C)[C@@H]1C(=O)C(C(N)=O)=C(O)[C@@]2(O)C(=O)C3=C(O)c4c(O)cccc4[C@@](C)(O)[C@H]3C[C@@H]12 | inactive | inactive | inactive | inactive | inactive | inactive |  |  |  | 
Cc1cccc([N+](=O)[O-])c1 | inactive |  |  | inactive | inactive |  | inactive |  | inactive | inactive
CC(C)(C)OOC(C)(C)C |  | inactive | inactive | inactive | inactive | inactive | inactive | inactive | inactive | inactive
COCCl | inactive | inactive | inactive | inactive | inactive | inactive |  |  |  | 
COc1ccc2c3c1O[C@H]1[C@@H](O)C=C[C@H]4[C@@H](C2)N(C)CC[C@@]341 | inactive |  | inactive | inactive | inactive | inactive | inactive | inactive | inactive | inactive
C[C@]12CC[C@H]3[C@@H](CC[C@@]45O[C@@H]4C(O)=C(C#N)C[C@]35C)[C@@H]1CC[C@@H]2O |  |  |  | inactive | inactive | inactive |  |  |  | 
COC(=O)c1ccccc1N | inactive | inactive | inactive | inactive | inactive | inactive |  |  |  | 
Nc1ccc(Oc2ccc(N)cc2)cc1 | inactive |  |  | inactive | inactive | 54.5 µM (active) |  |  |  | 
CC(NC(C)(C)C)C(=O)c1cccc(Cl)c1 (configuration not stated) | inactive | inactive | inactive | inactive | inactive | inactive |  |  |  | 
CC(C)NC(=O)N1CC(=O)N(c2cc(Cl)cc(Cl)c2)C1=O |  | inactive | inactive | inactive | inactive | inactive | inactive | inactive | inactive | inactive
[O-][Cl+2]([O-])O | inactive |  |  | inactive | inactive | inactive | inactive | inactive | inactive | inactive
Oc1ccccc1Cl | inactive | inactive | inactive | inactive | inactive | inactive |  |  |  | 
C=CC(N)=O | inactive |  |  | inactive | inactive | inactive | inactive | inactive | inactive | inactive
CCCN(CCC)c1c([N+](=O)[O-])cc(C(F)(F)F)cc1[N+](=O)[O-] |  |  | inactive | inactive | inactive | inactive | inactive | inactive | inactive | inactive
CCc1cccc(C)c1N(C(=O)CCl)C(C)COC (configuration not stated) | inactive |  |  | inactive | inactive |  |  |  |  | 
O=[N+]([O-])c1ccc(Oc2ccc(Cl)cc2Cl)cc1 | inactive | inactive | inactive | inactive | inactive | inactive |  |  |  | 
O=c1[nH]c(=O)[nH]c(=O)[nH]1 | inactive | inactive | inactive | inactive | inactive | inactive |  |  |  | 
OC(O)C(Cl)(Cl)Cl | inactive | inactive | inactive | inactive | inactive | inactive |  |  |  | 
